Experimental data: PubChem BioAssay (NCATS)
Results filed as inconclusive are left out. The source made the active and inactive calls. Calls follow the shape of the dose curve; as a rule, active = well fitted inhibition curve with a large enough effect; inconclusive = small, poorly fitted or top-dose-only effect; inactive = no such curve, though single readings can be large or run the other way.

Target: Cytochrome P450 2D6 (Homo sapiens) (UniProt P10635)
Test: qHTS Assay for Inhibitors and Substrates of Cytochrome P450 2D6 (AID 891); also: nearly all actives have a fitted effect of over 60% in size
Conditions: recombinant CYP2D6, luciferin-ME EGE luminescence; series mostly up to 11.4 µM; activity change, negative = inhibition: at the top concentration
Experimental: NIH Molecular Libraries Screening Centers Network [MLSCN]
NIH Chemical Genomics Center [NCGC]
The P450 gene superfamily is involved in the metabolism and clearance of xenobiotics. This assay used human CYP2D6 to measure the demethylation of ethylene glycol ester of luciferin 6' methyl ether (Luciferin-ME EGE; […]) to luciferin. The luciferin is then measured by luminescence after the addition of a luciferase detection reagent. Luciferin-ME EGE concentration in the assay was equal to its Km for CYP2D6. Inhibitors and some substrates limit the production of luciferin, and decrease measured luminescence.
NCGC Assay Protocol Summary:
Two uL of enzyme and substrate mix (final concentrations: 5nM CYP2D6, 30uM Luciferin-ME EGE, 100mM KPO4) were dispensed into a white, solid bottom 1536-well microtiter plate. 23nL of compound was transferred by a pin tool. The plate was incubated at room temperature for 10 min. Two uL of an NADPH regeneration solution (Promega supplied reagent) was dispensed and the reaction was allowed to continue for 60 min at room temperature. Then the reaction was stopped by reconstituted luciferin detection buffer. After another 20 min of incubation the plate was read on the ViewLux (Perkin Elmer) at 60 sec exposure and 2x2 binning. This protocol was carried out with Promega-Glo reagents and further information can be found at http://www.promega.com/tbs/tb325/tb325.pdf. Data were normalized to the to AC100 inhibition (1.43 uM quinidine).
Keywords: P450, CYP2D6, Luciferase, MLSMR, MLSCN, NIH Roadmap, qHTS, NCGC
% is scaled to controls: 0 for no effect and ±100 for the full control effect; potency is read from the fitted curve at half-maximal effect.

Sequence of Cytochrome P450 2D6 (Homo sapiens) (P10635 whole entry, looked up): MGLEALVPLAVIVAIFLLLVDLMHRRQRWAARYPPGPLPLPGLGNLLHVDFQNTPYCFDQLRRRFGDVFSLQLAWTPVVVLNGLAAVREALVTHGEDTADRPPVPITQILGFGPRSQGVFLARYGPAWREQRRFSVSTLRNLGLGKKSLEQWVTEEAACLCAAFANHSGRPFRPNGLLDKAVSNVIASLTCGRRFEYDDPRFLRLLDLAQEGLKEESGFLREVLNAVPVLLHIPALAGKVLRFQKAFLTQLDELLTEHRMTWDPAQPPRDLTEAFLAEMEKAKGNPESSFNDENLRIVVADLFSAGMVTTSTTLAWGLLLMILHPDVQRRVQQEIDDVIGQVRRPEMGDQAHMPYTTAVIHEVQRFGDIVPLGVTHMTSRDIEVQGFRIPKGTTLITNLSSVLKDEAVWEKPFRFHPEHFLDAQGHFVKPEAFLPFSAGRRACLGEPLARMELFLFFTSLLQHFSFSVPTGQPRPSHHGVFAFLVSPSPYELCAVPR

Activity change, negative = inhibition, inactive:
C=CCC1(C)OC=Cc2nc3cc(Cl)c(Cl)cc3nc21 (stereo not given) -19%
CCCCCC(=O)c1cc(CC(C(=O)OC)C(=O)OC)cc2cc(OC)c(OC)cc12 -15.5%
C/C=C/OC(=O)NC(c1ccccc1)[C@@]1(C(=O)OCC)CCCC1=O (stereo not given in full) -7.9%
COC1C(O)COC1/C=C/c1ccccc1 (stereo not given) 6.85%
COC(=O)NC(CC(C)=O)c1ccc(Cl)cc1 (stereo not given) -8.84%
CCOC(c1cc(OC)cc([N+](=O)[O-])c1OC)C(C)C(OC)[C@@H](C)/C=C/CC(=O)OC (stereo not given in full) 11%
COC(=O)NC(CC(C)=O)c1cccc(F)c1 (stereo not given) 0.576%
CC1CCC2C(=O)N3C(CCC(C)[C@@H]3c3ccc(-c4ccco4)cc3)C(=O)N2C1c1cccc(N2CCCC2=O)c1 (stereo not given in full) -3.07%
CC(=O)OCC1OC(C#Cc2ccc(Br)cc2)C=CC1OC(C)=O (stereo not given) -8.86%
C=C(C)C(O)/C=C/c1ccc(C)cc1 (stereo not given) 7.66%
C[C@@H](c1ccccc1)N1C(=O)[C@H]2[C@@H]3[C@H](O)C=CC(=O)[C@H]3CC[C@H]2C1=O 30.6%
CC(=O)OCC1OC(C#CCCc2ccccc2)C=CC1OC(C)=O (stereo not given) 0.892%
COc1ccc(-c2nc3c(c4c2CC(C)OC4)CN(CCC(C)C)CC3)cc1 (stereo not given) -8.6%
COC(=O)/C=C/C1c2ccccc2C(OC)C1C (stereo not given) -4.77%
CC1CCC(C(=O)O)NC1c1ccc(C#CCN(C)C)cc1 (stereo not given) 3.5%
CC(C)(C)N1C(=O)[C@H]2[C@@H]3[C@H](O)[C@H](O)CC(=O)[C@H]3CC[C@H]2C1=O 26.7%
CCCCCCC#CC1C=CC(OC(=O)OCC)C(COC(=O)OCC)O1 (stereo not given) -3.7%
COc1ccc(/C=C/N(CCc2ccc(OC)c(OC)c2)C(C)=O)cc1 0.242%
CCCCCCCC#Cc1ccccc1C(NC(=O)OC)C(C(=O)OC)C(=O)OC (stereo not given) 10.8%
CCN1C(C)=C(C(=O)OC)C(c2ccccc2)N2C(=O)[C@@]3(C(=O)OC)O[C@@]12C1C(=O)CCCC13 (stereo not given in full) 2.85%
COC(=O)NC(CC(C)=O)c1ccccc1 (stereo not given) -6.32%
C=C(C)CC1(c2ccccc2)Oc2ccccc2-c2nc3cc(Cl)c(Cl)cc3nc21 (stereo not given) -9.66%
COC(=O)NC(c1cccc(C)c1)[C@@]1(C(=O)OC)CCCC1=O (stereo not given in full) 0.165%
COc1ccc(OC2C=CC(C#Cc3ccc(C(C)(C)C)cc3)OC2CO)cc1 (stereo not given) 0.0339%
C=CCOCC1CN2C(CCC(C)C2c2ccc(Br)cc2)C(=O)O1 (stereo not given) -4.69%
CCC(=O)[C@@]1(O)C(=O)N2C(=C3C(=O)OCCC31)N(Cc1ccccc1)C(C)=C(C(=O)OC)C2c1ccccc1 (stereo not given in full) 20.3%
COC(=O)NC(/C(C(=O)OC)=C(\C)NCc1ccccc1)c1ccco1 (stereo not given) -11.3%
COC(=O)NC(CC(C)=O)c1ccc2c(c1)OCO2 (stereo not given) 2.27%
CCOC(=O)N/N=C1/C[C@@H](O)[C@@H](O)[C@@H]2[C@@H]3C(=O)N(C4CCCCC4)C(=O)[C@H]3CC[C@@H]12 26.9%

Potency, inactive:
OCC1OC(C#Cc2ccccc2)C=CC1O (stereo not given)
CC1CCC2C(=O)OC(CN=[N+]=[N-])CN2C1c1ccc(Br)cc1 (stereo not given)
COc1ccc(OC2C(O)COC2/C=C/c2ccccc2)cc1 (stereo not given)
CCCCCCC1Cc2cc(OC)c(OC)cc2C(C(C(=O)OCC)C(=O)OCC)O1 (stereo not given)

Potency, active:
COc1cccc([C@@H]2Oc3ccc(OC)cc3/C(=N/O[C@@H](C)CN3CCCc4nc(C)c(C)cc43)[C@@H]2O)c1 3.98 µM
C=CC[C@@H]1C=C[C@H](O/N=C(\C)CCN2CCCCc3nc(C)c(C)cc32)[C@H](CO)O1 3.98 µM
COC(=O)C/C=C\[C@@H](C)[C@@H](/C=N\O[C@@H](C)CN1CCCc2nc(C)c(C)cc21)NS(=O)(=O)c1ccc(C)cc1 3.16 µM
CC(=O)OC[C@@H]1O[C@@H](O/N=C2/C[C@@H](O)[C@@H](O)[C@@H]3[C@@H]4C(=O)N(C5CCCCC5)C(=O)[C@H]4CC[C@H]23)[C@H](OC(C)=O)[C@H](OC(C)=O)[C@@H]1OC(C)=O 3.98 µM
COc1ccc(O[C@H]2C=C[C@@H](c3ccccc3)O[C@@H]2CO/N=C(\C)CCN2CCCc3nc(C)c(C)cc32)cc1 3.16 µM
CCC[C@@H]1C[C@@]1(CCC)C(NC(=O)OCc1ccccc1)c1ccc(-c2ccccc2)cc1 (stereo not given in full) 7.94 µM
CC(=O)OC[C@@H]1O[C@@H](O/N=C2/C[C@@H](O)[C@@H](O)[C@@H]3[C@@H]4C(=O)N(Cc5ccc6c(c5)OCO6)C(=O)[C@H]4CC[C@H]23)[C@H](OC(C)=O)[C@H](OC(C)=O)[C@@H]1OC(C)=O 3.16 µM
